Holding throughout (experiment): protein binding microarray; high values mean tight binding
What all share (settings): dsDNA, one strand shown

The target in assay [1] is RELARELA (p65 homodimer) (Homo sapiens, UniProt Q04206 1-307).
Assay [2] deals with p50p50 homodimer (Homo sapiens, UniProt P19838 7-356).
The target in assay [3] is T1, p52p52 homodimer (Homo sapiens, UniProt Q00653 4-332).
T1 sequence: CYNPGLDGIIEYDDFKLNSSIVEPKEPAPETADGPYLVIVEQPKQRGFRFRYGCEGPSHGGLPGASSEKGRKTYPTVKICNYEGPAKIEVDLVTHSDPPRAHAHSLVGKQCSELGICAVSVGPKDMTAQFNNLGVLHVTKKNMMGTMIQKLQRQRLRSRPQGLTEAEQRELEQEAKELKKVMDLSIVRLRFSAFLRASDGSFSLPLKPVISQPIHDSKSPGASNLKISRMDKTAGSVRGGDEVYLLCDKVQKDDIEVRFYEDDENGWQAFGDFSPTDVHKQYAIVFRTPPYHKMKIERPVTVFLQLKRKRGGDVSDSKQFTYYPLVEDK

The target of assay [4] is RELA (p65) subunit of heterodimer;p50 subunit (Homo sapiens;Homo sapiens, UniProt Q04206;P19838 1-307;7-356).
Chain of RELA (p65) subunit of heterodimer;p50 subunit (Q04206 1-307, chain 1 of 2): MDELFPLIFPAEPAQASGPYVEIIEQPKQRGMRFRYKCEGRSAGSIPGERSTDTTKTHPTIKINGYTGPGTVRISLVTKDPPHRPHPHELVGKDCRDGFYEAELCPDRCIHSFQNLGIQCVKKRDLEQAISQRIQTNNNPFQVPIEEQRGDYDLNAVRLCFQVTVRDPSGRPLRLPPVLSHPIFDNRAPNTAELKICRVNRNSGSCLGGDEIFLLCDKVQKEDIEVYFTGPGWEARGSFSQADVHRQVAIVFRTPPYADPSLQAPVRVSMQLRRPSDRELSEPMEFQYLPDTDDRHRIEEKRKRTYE
Chain of RELA (p65) subunit of heterodimer;p50 subunit (P19838 7-356, chain 2 of 2): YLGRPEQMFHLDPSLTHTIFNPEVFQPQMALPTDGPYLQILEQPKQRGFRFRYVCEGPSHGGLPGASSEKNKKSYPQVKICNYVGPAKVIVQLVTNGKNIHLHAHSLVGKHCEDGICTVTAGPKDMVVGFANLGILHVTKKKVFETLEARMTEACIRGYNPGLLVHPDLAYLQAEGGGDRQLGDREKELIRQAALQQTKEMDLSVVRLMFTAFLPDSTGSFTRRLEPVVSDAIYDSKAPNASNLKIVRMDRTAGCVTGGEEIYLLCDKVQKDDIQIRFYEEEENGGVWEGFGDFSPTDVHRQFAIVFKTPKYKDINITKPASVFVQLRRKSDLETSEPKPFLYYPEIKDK
Assay [5] concerns the target RELA (p65) subunit of heterodimer;p52 subunit (Homo sapiens;Homo sapiens, UniProt Q04206;Q00653 1-307;4-332).
Assay [6] deals with RELB subunit;p50 subunit (Homo sapiens;Homo sapiens, UniProt Q01201;P19838 120-401;7-356).
The target of assay [7] is T2, RELB subunit;p52 subunit (Homo sapiens;Homo sapiens, UniProt Q01201;Q00653 120-401;4-332).
T2 sequence 1: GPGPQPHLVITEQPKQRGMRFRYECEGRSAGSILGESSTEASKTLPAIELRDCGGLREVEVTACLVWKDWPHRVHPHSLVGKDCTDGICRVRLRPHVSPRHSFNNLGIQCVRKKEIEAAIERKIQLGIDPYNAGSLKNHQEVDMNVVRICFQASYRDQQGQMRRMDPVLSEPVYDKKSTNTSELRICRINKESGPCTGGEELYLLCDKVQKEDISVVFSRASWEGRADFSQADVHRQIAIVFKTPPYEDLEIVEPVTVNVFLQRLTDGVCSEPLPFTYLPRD
T2 sequence 2: T1 sequence

Assay [8] concerns the target C-Rel subunit;p50 subunit (Homo sapiens;Homo sapiens, UniProt Q04864;P19838 1-285;7-356).
The target of assay [9] is T3, C-Rel subunit;p52 subunit (Homo sapiens;Homo sapiens, UniProt Q04864;Q00653 1-285;4-332).
T3 sequence 1: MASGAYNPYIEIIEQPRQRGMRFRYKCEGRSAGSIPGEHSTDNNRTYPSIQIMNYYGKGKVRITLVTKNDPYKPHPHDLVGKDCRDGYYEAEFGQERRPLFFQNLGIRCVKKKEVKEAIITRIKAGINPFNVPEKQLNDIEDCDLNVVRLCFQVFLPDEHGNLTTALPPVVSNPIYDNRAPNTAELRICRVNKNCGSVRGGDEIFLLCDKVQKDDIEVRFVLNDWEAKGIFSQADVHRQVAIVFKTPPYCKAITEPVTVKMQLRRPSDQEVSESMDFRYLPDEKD
T3 sequence 2: T1 sequence

Chain of RELARELA (p65 homodimer) (Q04206 1-307): as the sequence (Q04206 1-307, chain 1 of 2) above
Chain of p50p50 homodimer (P19838 7-356): as the sequence (P19838 7-356, chain 2 of 2) above

As for GGAAGACTCCT, the binding signal in assay [1] is -0.12 z-score; in assay [2], -1.87 z-score; in [3] it was -0.778 z-score; in [4] it was -0.958 z-score; in assay [5], -1.02 z-score; in assay [6] it was -1.23 z-score. Besides, the values for the binding signal in [7], in assay [8] and in assay [9] were -0.943 z-score, -1.17 z-score and -0.891 z-score, respectively.

As to CGAGGGTTCCC, the binding signal in [1] is -0.124 z-score; in [2], -0.573 z-score; in assay [3], -0.304 z-score; in assay [4], -0.206 z-score; in assay [5], -0.377 z-score; in assay [6], -0.397 z-score. Moreover, the binding signal in assay [7] is -0.335 z-score; in assay [8], -0.0483 z-score; in assay [9] it was -0.0728 z-score.

For the sequence GGAGGTATCCC, the binding signal in assay [1] was -0.331 z-score; in assay [2] it was -1.01 z-score; in assay [3] it was -0.304 z-score; in [4] it was -0.519 z-score; in [5], -0.401 z-score; in [6], -0.488 z-score. Besides, the binding signal is -0.395 z-score in [7], -0.57 z-score in assay [8] and -0.276 z-score in [9].

Take GAGGTTCTCCC: the binding signal is 0.0177 z-score in assay [1]; 0.0309 z-score in assay [2]; -0.068 z-score in assay [3]; -0.00394 z-score in [4]; -0.121 z-score in assay [5]; 0.333 z-score in assay [6]. Further, the binding signal was 0.107 z-score in assay [7], -0.166 z-score in assay [8] and -0.0434 z-score in [9].

CGAATATTCCC: the binding signal stood at 1.87 z-score in assay [1]; 0.695 z-score in assay [2]; 0.525 z-score in [3]; 0.873 z-score in assay [4]; 0.929 z-score in [5]; 0.405 z-score in assay [6]. Also, the binding signal in assay [7] worked out at 0.536 z-score; in assay [8], 0.941 z-score; in [9], 0.858 z-score.

Regarding GAAAGCTCCCC, the binding signal in assay [1] was -0.0663 z-score; in assay [2] it was 0.67 z-score; in [3] it was 0.244 z-score; in assay [4] it was 0.536 z-score; in assay [5] it was 0.231 z-score; in assay [6], 0.445 z-score. Further, the binding signal in [7] amounted to 0.294 z-score; in assay [8], 0.317 z-score; in assay [9], 0.189 z-score.

Turning to GGAGTCTCCCC, the binding signal in [1] is 1.17 z-score; in assay [2] it was 0.531 z-score; in assay [3] it was 0.409 z-score; in assay [4], 1.27 z-score; in assay [5] it was 0.997 z-score; in [6] it was 0.547 z-score. Also, the binding signal in [7] is 0.514 z-score; in assay [8] it was 0.822 z-score; in assay [9] it was 0.954 z-score.

As for CGAGTTCTCCC, the binding signal is 0.00528 z-score in [1]; 0.1 z-score in [2]; -0.0592 z-score in assay [3]; 0.0957 z-score in assay [4]; -0.132 z-score in assay [5]; 0.367 z-score in assay [6]. In addition, the binding signal is 0.182 z-score in [7], -0.0444 z-score in assay [8] and -0.16 z-score in assay [9].

Take GGAGTTCCCCT: the binding signal in assay [1] stood at 2.77 z-score; in assay [2], 1.14 z-score; in [3], 2.83 z-score; in assay [4], 2.64 z-score; in [5], 2.79 z-score; in assay [6], 2 z-score. For the same sequence, the binding signal in assay [7] turned out to be 2.29 z-score; in assay [8], 2.61 z-score; in assay [9] it was 3.5 z-score.

With GAATTTACCCT, the binding signal stood at 0.959 z-score in assay [1]; 0.984 z-score in assay [2]; 0.839 z-score in [3]; 0.86 z-score in assay [4]; 0.817 z-score in [5]; 0.602 z-score in assay [6]. Further, the values for the binding signal in assay [7], in [8] and in assay [9] were 0.504 z-score, 0.6 z-score and 0.479 z-score, respectively.

As for AAGATGGCCCT, the binding signal was -0.837 z-score in assay [1]; -0.78 z-score in [2]; -0.556 z-score in assay [3]; -0.621 z-score in assay [4]; -0.715 z-score in [5]; -0.275 z-score in assay [6]. Also, the binding signal in assay [7] is -0.142 z-score; in assay [8], -0.828 z-score; in assay [9], -0.686 z-score.

Regarding CAGGACACCCT, the binding signal in assay [1] is -0.817 z-score; in assay [2], -1.69 z-score; in [3], -0.717 z-score; in assay [4], -0.865 z-score; in assay [5], -0.828 z-score; in assay [6], -0.795 z-score. Moreover, the binding signal is -0.656 z-score in [7], -1.21 z-score in assay [8] and -0.705 z-score in [9].

With AAAAAGCTCCT, the binding signal was -0.678 z-score in assay [1]; -1.47 z-score in assay [2]; -0.675 z-score in [3]; -1.01 z-score in assay [4]; -1.04 z-score in [5]; -1.17 z-score in [6]. Besides, the binding signal in [7] was -1.06 z-score; in [8], -1.49 z-score; in assay [9], -1.07 z-score.

On to AGGTATTTCCC, for which the binding signal in [1] turned out to be 2.88 z-score; in assay [2], 0.816 z-score; in [3], 2.74 z-score; in assay [4], 1.5 z-score; in [5] it was 2.11 z-score; in assay [6], 1.27 z-score. The binding signal in assay [7] worked out at 1.85 z-score; in assay [8], 1.43 z-score; in assay [9], 2.34 z-score.

On to GAATTATTCCC, for which the binding signal in [1] was 1.89 z-score; in assay [2], 0.532 z-score; in [3] it was 0.423 z-score; in assay [4], 0.97 z-score; in assay [5], 0.744 z-score; in assay [6], 0.44 z-score. Moreover, the figures for the binding signal in [7], in assay [8] and in [9] were 0.413 z-score, 1.16 z-score and 0.686 z-score, respectively.

As to CGATACACCCT, the binding signal is -0.54 z-score in [1]; -0.733 z-score in assay [2]; -0.36 z-score in assay [3]; -0.642 z-score in assay [4]; -0.613 z-score in assay [5]; -0.424 z-score in assay [6]. Further, the binding signal in assay [7] was -0.507 z-score; in assay [8], -0.73 z-score; in [9], -0.561 z-score.

Values taken from paper PMC3218832.
